Bioassay records as filed in PubChem.
Pf apPOL inh – Pf-apPOL DNA polymerase inhibition. Recombinant Pf-apPOL, molecular beacon fluorescence, 1.5 h. hit rate 0.25% among 210,000. inhibition, % at 10 µM
mHTT-CaM PPI inh – disrupts binding of mutant huntingtin to calmodulin. P42858. AlphaScreen His-mHTT/GST-CaM binding, luminescence. inhibition, % at 15 µM. hit rate 3.6% among 190,000
Each line names hits and unclear results; the compound was inactive in the other large screens; ! = a repeat was not active. The full list was thinned out, with hits kept by preference. No stated cut-off is given here; in the data, active means inhibition above about 50%; inactive means the rest.

Cc1cccc(C2NC(=O)c3c(sc(C)c3C)N2)c1O (centres undefined)	none
O=C(OCc1cc(-c2ccc3c(c2)OCCO3)on1)c1cc(-c2ccco2)n[nH]1	Pf apPOL inh 67.0, mHTT-CaM PPI inh 69.3
O=S1(=O)c2ccc(N3CCCC3)cc2Oc2ccccc2CN1Cc1cn(Cc2ccc(Cl)cc2)nn1	none
Cc1cccc(NC(=O)c2cc(S(=O)(=O)N3CCCCC3)ccc2Br)c1	none
Nc1c(C(=O)Nc2ccc([N+](=O)[O-])cc2)sc2nc3c(c(-c4ccco4)c12)CCCC3	none
CC(C)NC(=O)c1ccccc1OCC1CCN(C(=O)Cc2ccccc2F)CC1	none
S=C(Nc1cnn(COc2ccc(Br)cc2)c1)NC1CC1	none (no result: Pf apPOL inh)
O=C(Cc1ccc(Cl)cc1)Nc1cnc(N2CCCC2)nc1	none
O=C(c1cccs1)N1CCN(c2ccc3nnc(-c4ccco4)n3n2)CC1	mHTT-CaM PPI inh 55.9
O=C(CN1C(=O)CCC1=O)Nc1nnc(-c2ccsc2)o1	none
Cc1ccc(N2CCC(C(=O)N3CCN(C)CC3)C2=O)cc1C (centres undefined)	none
O=C(Cn1nc2nc(Nc3ccc(F)cc3)ccn2c1=O)NCc1ccc(F)cc1Cl	none
COC(=O)c1ccc(C=C2Oc3c(ccc(O)c3CN3CCCCC3C)C2=O)cc1 (centres undefined)	mHTT-CaM PPI inh 52
COc1ccc(N2C(=O)C(O)=CC2(OC)c2ccccc2)cc1 (centres undefined)	mHTT-CaM PPI inh 67.0
O=C(Cc1c(F)cccc1Cl)Nc1nnc(-c2ccsc2)o1	mHTT-CaM PPI inh 57
Cc1ccc(C(=O)N2CCc3c(nc4cc(-c5ccccc5)[nH]n4c3=O)C2)cc1F	none
CN1CC2c3ccccc3OC(c3ccc4c(c3)OCO4)C2([N+](=O)[O-])O1 (centres undefined)	mHTT-CaM PPI inh 96.3 (no result: Pf apPOL inh)
CC(=O)Nc1nc2cc3sc(NC(C)=O)nc3cc2s1	Pf apPOL inh 53!
Cc1nnc(C)c2c(C)n(-c3ccc4ncccc4c3)c(C)c12	none
COc1ccccc1C(=O)N1CCCC(c2ccnc(-c3cccc(C)c3)n2)C1 (centres undefined)	none
COc1cccc2c1NC(c1ccc(Cl)cc1)C1CC=CC21 (centres undefined)	mHTT-CaM PPI inh 59.0
Cc1ccc([N+](=O)[O-])cc1N=Cc1cccc([N+](=O)[O-])c1	none
COc1ccc(C(=O)N2CCCC(c3nc(CCNC(=O)C(C)C)cs3)C2)cn1 (centres undefined)	none
COc1cccc(-c2nc(C3CCN(C(=O)c4nccc5ccccc45)CC3)no2)c1	mHTT-CaM PPI inh 98.1
C=CCn1c(CSc2ccccc2[N+](=O)[O-])n[nH]c1=S	Pf apPOL inh 60 (no result: mHTT-CaM PPI inh)
O=C(NCc1ccccc1)N1CCCC1c1ccccc1Cl (centres undefined)	none
O=C(c1ccc(F)cc1F)N1CCN(c2ccc(-c3cccnc3)nn2)CC1	none
CC(=O)c1onc(C(N)=O)c1N	none (no result: Pf apPOL inh)
N#Cc1c(N2CCCCC2)ncc2c(=O)c3ccccc3[nH]c12	none
COc1ccc(-c2nnc(-c3cccc([N+](=O)[O-])c3)o2)cc1	none
O=C(CN1C(=O)C(c2ccc(F)cc2)=NC12CCCC2)Nc1ccc(Cl)cc1	none
CCC1CCCCN1C(=O)c1ccc(Cl)cc1[N+](=O)[O-] (centres undefined)	none
O=C(C1CCC1)N1CCN(C2=NN=C(c3cccs3)CS2)CC1	mHTT-CaM PPI inh 78
O=S(=O)(c1ccc2nc(-c3ccccc3)[nH]c2c1)N1CCN(c2ccccn2)CC1	none
COC(=O)c1ccccc1NC(=O)c1nc(-c2cccc(F)c2)n2c1CCCCC2	none
C=C1CCN([C@@H](Cc2ccccc2)C(=O)NCc2ccc(Cl)c(Cl)c2)S(=O)(=O)c2ccccc21	none
CC(C)(C)C1CCc2c(sc3c2C(=O)NC(c2ccc(O)c([N+](=O)[O-])c2)N3)C1 (centres undefined)	mHTT-CaM PPI inh 59
COc1ccc(OC)c(C2CC(c3ccc(Br)cc3)Nc3ncnn32)c1 (centres undefined)	mHTT-CaM PPI inh 61
CCSc1nnc(NC(=O)CSc2nnc(C)c(=O)[nH]2)s1	none
O=C(Nc1nc(-c2ccccn2)cs1)c1ccccc1[N+](=O)[O-]	mHTT-CaM PPI inh 100
Cc1ccc(N2CCN(C(=O)c3sc(Nc4ccc(F)cn4)nc3C)CC2)cc1	mHTT-CaM PPI inh 78
Cc1ccc(S(=O)(=O)N2CCC(CCNC(=O)Nc3cccc(C)c3C)CC2)cc1	none
CCN1CCN(c2ccc(NC(=O)c3ccccc3C(F)(F)F)cn2)C1=O	none
CS(=O)(=O)N1CC(C(=O)Nc2ccc3c(c2)OCCO3)C2(CCCCC2)C1 (centres undefined)	none
O=C(c1ccc2c(c1)CC(=O)N2Cc1ccccc1)N1CCCCC1	none
CC(=O)N(C)c1ccc(N=C2C(=O)Nc3cc(Br)c(C)cc32)cc1	none
